An excerpt weighted towards active compounds, which were near 3.1% of everything screened.
BoNT-A LC inh2: BoNT/A light chain protease inhibitors, primary screen, biochemical, flow cytometry, MLPCN library | inhibition, % at 10 µM | multiplex microsphere protease substrate cleavage | Botulinum neurotoxin type A light chain protease (Clostridium botulinum A str. ATCC 3502) | actives 0.17% (n = 360,000)
BoNT-F LC inh: BoNT/F light chain protease inhibitors, primary screen, biochemical, flow cytometry, MLPCN library; actives 0.22% (n = 360,000); Botulinum neurotoxin type F light chain protease (Clostridium botulinum); Multiplex microsphere protease cleavage assay; inhibition, % at 10 µM; in the data active = inhibition above about 35%, passing the limit was not always enough; inconclusive = no clear call, values can overlap the other calls
PriA SSB inh: inhibitors of Klebsiella pneumoniae PriA binding to SSB C-terminal tail, primary screen, biochemical, AlphaScreen; PriA–SSB C-terminal tail interaction (Klebsiella pneumoniae); actives 0.6% (n = 430,000); inhibition, % at 33 µM; AID 1272365, 2023; AlphaScreen SSBct-PriA binding, biotinylated peptide; in the data active = inhibition mostly above about 37%, no sharp cut-off; inactive = mostly below about 20%
Anthrax LF prot: Bacillus anthracis LF protease inhibitors, primary screen, biochemical, multiplex microsphere, MLPCN library; multiplex microsphere protease cleavage assay; Lethal factor (Bacillus anthracis), P15917; inhibition, % at 10 µM; actives 0.12% (n = 360,000)
Bead autofluor: compound fluorescence in toxin protease inhibitor counterscreen. compound autofluorescence counterscreen, microsphere flow cytometry; hits give high values. fluorescence intensity (concentration not given with the values). actives 3.1% (n = 360,000). AID 624483; in the data active = fluorescence intensity above about 16000; inconclusive = no clear call, values can overlap the other calls
Each line names hits and unclear results; the compound was inactive in the other large screens; ! = a repeat was not active. Rule as the data show it, unless noted: active = inhibition above about 30%; inconclusive = no clear call, values can overlap the other calls; inactive = below that.

COC(=O)c1c2c(nc3ccccc13)CCC2	Bead autofluor inconclusive
COCCN1CCCc2ccc(NS(=O)(=O)c3ccccc3Br)cc21	none (no result: BoNT-A LC inh2, BoNT-F LC inh, Anthrax LF prot, Bead autofluor)
CC1CCCCN1C(=O)CSc1nnc(-c2cccnc2)n1C1CCCCC1 (stereo not drawn)	none
Cc1cc(N2CCC(NC(=O)Cc3ccccc3Cl)CC2)n[nH]1	none (no result: BoNT-A LC inh2, BoNT-F LC inh, Anthrax LF prot, Bead autofluor)
CN(C)/C=N/c1ncc(C(=O)c2ccc3ccccc3c2)s1	Bead autofluor 23850 (no result: PriA SSB inh)
O=C(O)Cn1nc(-c2ccccc2)ccc1=O	none
O=C(CSc1nc(-c2ccccc2)cc(=O)[nH]1)NCCc1ccccc1	none (no result: BoNT-A LC inh2, BoNT-F LC inh, Anthrax LF prot, Bead autofluor)
O=C(c1cc(-c2ccncc2)nc2ccccc12)N1CCN(c2ccccn2)CC1	Bead autofluor 17502
CCN(CC)c1ccc(C=Nc2sc3c(c2C#N)CCCC3)c(O)c1	none (no result: BoNT-A LC inh2, BoNT-F LC inh, Anthrax LF prot, Bead autofluor)
O=C(Nc1cccc(S(=O)(=O)N2CCOCC2)c1)c1cc2c(s1)CCC2	BoNT-A LC inh2 inconclusive, Bead autofluor inconclusive
CN(C)/C=C/c1cc(=S)c2ccccc2s1	none (no result: BoNT-A LC inh2, BoNT-F LC inh, Anthrax LF prot, Bead autofluor)
CC(C)CCNC(=O)C(c1ccco1)N(Cc1ccccc1)C(=O)c1snc(C(N)=O)c1N (stereo not drawn)	Bead autofluor 22391
Cc1nc2c(C(=O)N3CCCC3)cnn2c(C)c1Cc1c(F)cccc1Cl	Bead autofluor 23177
CNc1cc(C(F)(F)F)nc(-c2ccccn2)n1	BoNT-A LC inh2 inconclusive, Bead autofluor 19306
O=C(Nc1ccc(N2CCOCC2)nc1)c1ccc(Cl)cc1	Bead autofluor 22714
Cc1ccc(S(=O)(=O)Nc2ccc3nc(-c4cccn4C)[nH]c3c2)cc1	PriA SSB inh 88
CC(C)(C)c1nnc(NC(=O)C2CCN(c3ncccn3)CC2)s1	Bead autofluor 21096
Cn1cc(-c2nnnn2-c2cccc(C(F)(F)F)c2)c(C(F)(F)F)n1	Bead autofluor 24492
Cc1cc(NS(=O)(=O)c2ccc(NC(=O)C(C)Oc3ccc(Cl)cc3)cc2)no1 (stereo not drawn)	Bead autofluor 17111
COc1ccc(Nc2nc(Nc3ccc(F)cc3)nc(N3CCOCC3)n2)cc1OC	PriA SSB inh 37 (no result: BoNT-A LC inh2, BoNT-F LC inh, Anthrax LF prot, Bead autofluor)
CCc1ccc2c(c1)CCCN2C(=O)c1ccccc1C(=O)O	Bead autofluor 19882
COc1ccc(Cn2nnnc2C(c2cc3cc(C)ccc3[nH]c2=O)N2CCN(C)CC2)cc1 (stereo not drawn)	none
CCC(C(=O)NC1CCCC1)N(C(=O)Cn1nnc(-c2ccc(C)cc2)n1)C1CCCC1 (stereo not drawn)	none
CCSc1nnc(NC(=O)c2cccnc2)s1	Bead autofluor 19138
CCc1nnc(NC(=O)c2ccccn2)s1	PriA SSB inh 104 (no result: BoNT-A LC inh2, BoNT-F LC inh, Anthrax LF prot, Bead autofluor)
C=CCN=C(NC#N)SCC(=O)c1cccc(OC)c1	BoNT-A LC inh2 inconclusive, Bead autofluor 22163
Cc1ccc(/C=C/C(=O)Nc2ccc3oc(=O)ccc3c2)cc1	none (no result: BoNT-A LC inh2, BoNT-F LC inh, Anthrax LF prot, Bead autofluor)
O=C(CCSc1nnc2scc(-c3ccccc3)n12)NCc1ccc2c(c1)OCO2	Bead autofluor 16498
COCCCn1c(C(=O)N2CCC(C(N)=O)CC2)cc2c(=O)n(C)c(=O)n(C)c21	none (no result: BoNT-A LC inh2, BoNT-F LC inh, Anthrax LF prot, Bead autofluor)
CCC(NC(=O)NCc1ccc2c(c1)OCO2)(C(F)(F)F)C(F)(F)F	BoNT-A LC inh2 inconclusive, Bead autofluor 16887
Cc1nc2cc(NC(=O)c3cc(C)n(C)n3)ccc2s1	none (no result: BoNT-A LC inh2, BoNT-F LC inh, Anthrax LF prot, Bead autofluor)
Cc1ccc(N2C(=O)C3ON(c4ccccc4)C(c4ccncc4)C3C2=O)cc1 (stereo not drawn)	Bead autofluor 20770
CC1CCCCN1C(=O)NC12CC3CC(CC(C3)C1)C2 (stereo not drawn)	Bead autofluor 22908
Cc1cc(N2CCOCC2)nc(CNC(=O)c2cccs2)n1	none (no result: BoNT-A LC inh2, BoNT-F LC inh, Anthrax LF prot, Bead autofluor)
C#CCn1c(=NC(=O)c2ccc(OC)cc2OC)sc2cc(C(=O)OCC)ccc21	none (no result: BoNT-A LC inh2, BoNT-F LC inh, Anthrax LF prot, Bead autofluor)
CN1CCN(C(CNS(=O)(=O)Cc2ccc(Cl)cc2)c2ccsc2)CC1 (stereo not drawn)	none (no result: BoNT-A LC inh2, BoNT-F LC inh, Anthrax LF prot, Bead autofluor)
Cc1cc(NC(=O)CN2CC(c3nc(-c4ccco4)no3)C2)no1	none (no result: BoNT-A LC inh2, BoNT-F LC inh, Anthrax LF prot, Bead autofluor)
CC1CCCN(C2=C(NS(=O)(=O)c3ccc(Br)cc3)C(=O)c3ccccc3C2=O)C1 (stereo not drawn)	none
COc1ccc(C(=O)CSc2ncnc3c2cnn3-c2cccc(Cl)c2)cc1	none (no result: BoNT-A LC inh2, BoNT-F LC inh, Anthrax LF prot, Bead autofluor)
Cc1ccc2c(c1)CCCN2C(=O)c1ccoc1C	Bead autofluor 21940
COc1cc(NC(=O)c2cc(=O)c(OC)co2)cc(OC)c1OC	none (no result: BoNT-A LC inh2, BoNT-F LC inh, Anthrax LF prot, Bead autofluor)
O=C(c1ccc(Cl)cc1)C12CN3CN(CN(C3)C1)C2	none
CS(=O)(=O)N1CCCc2ccc(NC(=O)c3ccc(F)cc3)cc21	none (no result: BoNT-A LC inh2, BoNT-F LC inh, Anthrax LF prot, Bead autofluor)
CC(C)Cc1nnc(NC(=O)c2cc(-c3ccccc3)nc3ccccc23)s1	Bead autofluor 16445
Oc1ccc(CN2CCCCC2)c2cccnc12	PriA SSB inh 99
c1ccc(CCSc2nccn2-c2ccccc2)cc1	PriA SSB inh 62
O=C(Nc1cccc2cccnc12)c1ccc2c(c1)OCCO2	BoNT-A LC inh2 inconclusive, Bead autofluor 23021
COc1ccc2c(c1)CCC1C2=NN(/C(C)=C/C(C)=O)C1c1cccc(F)c1 (stereo not drawn)	Bead autofluor 62503
COc1cccc2c(=O)n(CC(=O)Nc3ccc(Cl)c(Cl)c3)ccc12	none (no result: BoNT-A LC inh2, BoNT-F LC inh, Anthrax LF prot, Bead autofluor)
O=C(c1ccc(CNS(=O)(=O)c2cccc(C(F)(F)F)c2)cc1)N1CCOCC1	BoNT-A LC inh2 inconclusive, Bead autofluor 22700
N#Cc1ccc(C2NC(=O)c3sc4nc(C5CC5)cc(-c5ccccc5)c4c3N2)cc1 (stereo not drawn)	none (no result: BoNT-A LC inh2, BoNT-F LC inh, Anthrax LF prot, Bead autofluor)
COc1ccc(N2C(=O)C3C4C=CC(C4)C3C2=O)c([N+](=O)[O-])c1 (stereo not drawn)	none
CCNC(=O)C(C)Oc1ccc(Cl)cc1Cl (stereo not drawn)	none
COc1ccc(-c2c(S(=O)(=O)c3ccccc3)cnn2-c2ccccc2)cc1	Bead autofluor 21873
CCOc1cc(S(=O)(=O)NC2CCCCC2)ccc1F	Bead autofluor 22695
Cn1c(SCC(=O)NC(C)(C)C)nnc1-c1cccc(NC(=O)c2ccccc2F)c1	none
CSc1nnc(-c2ccc(S(=O)(=O)N3CCOCC3)cc2)n1CC1CCCO1 (stereo not drawn)	Bead autofluor 17507
Cc1ccc2c(c1)CCCN2C(=O)c1cc2ccccc2oc1=O	BoNT-A LC inh2 inconclusive, Bead autofluor 16268
CCSc1nnc(NC(=O)c2csc3c2CCCC3)s1	Bead autofluor 22354
O=S(=O)(NCCCN1CCOCC1)c1cccc2cnccc12	none (no result: BoNT-A LC inh2, BoNT-F LC inh, Anthrax LF prot, Bead autofluor)
CN(C(=S)Nc1ccc(F)cc1)C1(c2ccccc2Cl)CCCCC1=O (stereo not drawn)	Bead autofluor 24303
CC1CCCN(c2nc3nonc3nc2N2CCCC(C)C2)C1 (stereo not drawn)	none
CCOc1ccccc1-n1c(N)c(C(N)=O)sc1=S	Bead autofluor 16402
CNc1nc(-c2ccccc2)nnc1C(F)(F)F	BoNT-A LC inh2 inconclusive, Bead autofluor 22123
CCOC(=O)CC(=O)CSc1nc2ccccc2c(=O)n1-c1ccc(C(=O)NCCOC)cc1	Bead autofluor 16847

Screens as filed in PubChem.
